Bioassay records as filed in PubChem BioAssay.
This is a sample that favours compounds with a hit; in the whole collection about 5.4% have one here.
Gal4-VP16 FLuc = inhibits Gal4-VP16 luciferase reporter, ROR gamma counter-screen; Drosophila S2 Gal4-VP16 UAS-luciferase, luminescence, 20 h; Potency, µM (doses to about 53.6 µM), usual class: inhibitors; 3.5% of 310,000 active;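 further: Gal4-VP16 expression switched on by copper sulfate through the metallothionein promoter; nearly all actives have a fitted effect of over 50% in size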
Six1-Eya2 blk = inhibitors of human Six1/Eya2 interaction; activity change, % (no concentration beside the values); Q15475+O00167; AID 651725; AlphaScreen GST-Six1/His-Eya2 binding, biochemical; active compounds read low; 0.56% of 360,000 active; in the data active means activity change below about -65%; inconclusive means mostly about -30% to -63%
Target sequence (O00167 whole entry, looked up): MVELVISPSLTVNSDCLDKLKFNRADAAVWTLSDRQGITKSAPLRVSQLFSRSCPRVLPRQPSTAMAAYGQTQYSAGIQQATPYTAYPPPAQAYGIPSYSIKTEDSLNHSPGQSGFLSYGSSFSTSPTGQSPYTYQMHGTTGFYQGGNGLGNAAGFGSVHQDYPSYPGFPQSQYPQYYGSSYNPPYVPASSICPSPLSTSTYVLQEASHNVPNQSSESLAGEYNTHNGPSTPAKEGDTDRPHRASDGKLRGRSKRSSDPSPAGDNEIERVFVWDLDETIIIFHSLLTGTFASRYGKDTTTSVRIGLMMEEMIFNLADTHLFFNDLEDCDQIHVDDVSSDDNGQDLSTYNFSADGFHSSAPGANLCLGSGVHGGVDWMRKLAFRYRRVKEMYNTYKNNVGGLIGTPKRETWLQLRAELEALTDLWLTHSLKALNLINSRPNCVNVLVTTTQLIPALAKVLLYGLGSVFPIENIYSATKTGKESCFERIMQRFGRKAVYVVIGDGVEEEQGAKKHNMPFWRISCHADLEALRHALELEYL
Target sequence (Q15475 whole entry, looked up): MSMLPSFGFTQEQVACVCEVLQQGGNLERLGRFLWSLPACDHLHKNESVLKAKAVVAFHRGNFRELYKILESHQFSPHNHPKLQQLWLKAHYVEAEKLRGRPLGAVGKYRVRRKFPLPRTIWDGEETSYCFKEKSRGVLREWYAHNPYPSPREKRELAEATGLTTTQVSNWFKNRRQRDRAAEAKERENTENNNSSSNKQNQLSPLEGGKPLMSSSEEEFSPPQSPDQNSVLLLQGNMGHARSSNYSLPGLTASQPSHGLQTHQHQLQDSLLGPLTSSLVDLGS
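Compounds are tested against tagged Six1 and Eya2 proteins bridged by glutathione donor and nickel acceptor beads; after a one-hour incubation at 37 °C without light, AlphaScreen emission is recorded.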
p53 reactivator = re-activators of mutant p53; 0.063% of 320,000 active; Potency, µM (series often up to 92.2 µM), hits mostly activators; H1299 p53-A138V BP100-luciferase reporter, luminescence, 24 h; further: nearly all actives have a fitted effect of over 45% in size
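p53-null H1299 cells stably carrying temperature-sensitive p53-A138V and a BP100-luciferase reporter were pinned with compounds (4-point, 1:5 series) and held 24 hrs at 37 deg C. Luminescence was read 10 min after detection reagent.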
CtBP-E1A inh = blocks the CtBP interaction with E1A | activity change, % (no concentration beside the values) | 0.49% of 340,000 active | AlphaScreen GST-E1A/His-CtBP binding, 1536-well; active compounds read low; in the data active means activity change below about -65%; inconclusive means mostly about -30% to -63%
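In 5 uL wells, 23 nL compound meets equimolar GST-E1A and His-CtBP (5X stock 125 nM each) for 2 h, 37 °C. Beads (5X, 50 ug/mL) then 1 h, 37 °C, dark.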
RORg inh = blocks mouse ROR gamma transcriptional activity | 5.4% of 310,000 active | Potency, µM (doses to about 53.6 µM), actives largely listed as inhibitors | Drosophila S2 Gal4-RORgamma UAS-luciferase reporter, 20 h | P51450 | AID 2551; further: nearly all actives have a fitted effect of over 60% in size
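Luciferase reporter read in Schneider cells carrying Gal4-RORγ (mouse) and UAS-Photinus luciferase; cells given compound 1 h before 700 uM copper sulfate induction, then incubated 20 h at ambient temperature.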
A number is an active result; - = inactive; ? = inconclusive; . = not tested or not shown; [ ] = another dose, or the depositor's remark. Unless noted, the call rests on the fitted dose curve; in most records, active means well fitted curve in the direction sought with a large enough effect; inconclusive means small, poorly fitted or top-dose-only effect, or another doubt; inactive means no such curve, though single readings can be large; an effect the other way counts as inactive or inconclusive.

SMILES	Gal4-VP16 FLuc	Six1-Eya2 blk	p53 reactivator	CtBP-E1A inh	RORg inh
COC(=O)[C@@]1(C(C)C)N=C(c2cc(OC)c(OC)c(OC)c2)[C@]2(O1)C(=O)N(C)c1ccccc12	.	-	.	-	.
Cc1cc(C(F)(F)F)n(-c2ccc(N)cc2)n1	-	-	-	-	-
O=C(O)CSc1nnc(-c2ccc(Cl)cc2Cl)n1-c1ccccc1	-	-	?	-	-
O=C(/C=C/c1cccs1)NC(=S)Nc1ccccc1	8.91µM	-	-	-	3.16µM
CN(c1ccccc1)S(=O)(=O)c1cccc(NC(=O)c2ccc(=O)[nH]n2)c1	.	-	-	-	.
CCc1ccc(NC(=O)NCC2CCN(c3ccc(OC)cc3)C2)cc1 (stereo unspecified)	-	-	-	-	-
O=C(NC(=S)NC1CCCCCCCCCCC1)c1cccnc1	-	-	-	-	-
CCCCNC(=O)c1nc(C2CCN(S(=O)(=O)c3cccc(C(F)(F)F)c3)CC2)oc1-c1cccc(C(F)(F)F)c1	.	-	.	-	.
O=Cc1cccc(Oc2ccc([N+](=O)[O-])cc2[N+](=O)[O-])c1	-	-	-	-	14µM
C[C@@H]1Nc2ccc(Cl)cc2S(=O)(=O)N1	-	.	.	.	-
O=C(CCCOc1ccccc1)NCCc1nc2ccccc2[nH]1	-	-	-	-	-
Cc1ccccc1OCc1n[nH]c(=S)n1Cc1ccccc1	?	-	-	-	3.5µM
COc1ccc(/C=C/C(=O)NC(=S)Nc2ccccc2)cc1OC	?	-	-	-	10µM
COc1cccc(-c2nc(NCc3cccs3)c3ccccc3n2)c1	-	.	.	.	-
COC(=O)c1ccc(/C=N/NC(=S)NC(C)C)cc1	7.1µM	-	-	-	2µM
Cc1ccc2nc(-c3ccccc3)c(CN3CCOCC3)n2c1	?	-	-	-	-
CSc1ccccc1NC(=S)NC1CCCCC1	?	-	-	-	3.5µM
Cc1ccc(-n2c(C3CC3c3ccc(Cl)cc3)n[nH]c2=S)cc1 (stereo unspecified)	5.62µM	-	-	-	2.82µM
Clc1ss/c(=N\c2ccccn2)c1Cl	.	-92	?	-86	-[0.365 µM]
COc1ccc(NC(=S)NCc2ccccc2Cl)c(OC)c1	7.08µM	-	-	-	12.6µM
COc1ccccc1CNC(=S)NCc1ccc(Cl)cc1	7.08µM	-	-	?	3.98µM
C=C(C#N)C(=O)OCC	-	.	.	.	-
Cc1ccc(Nc2nnc(SCC(=O)c3ccc(Br)s3)s2)c(C)c1	?	-	-	-	35.5µM
O=C(O)CCn1nnc2ccccc21	-	-	-	-	-
O=C(O)C1(O)CC(O)C(O)C(O)C1 (stereo unspecified)	-	.	.	.	-
SMILES	Gal4-VP16 FLuc	Six1-Eya2 blk	p53 reactivator	CtBP-E1A inh	RORg inh
S=c1[nH]nc(C2CC2c2ccc(Cl)cc2)n1-c1ccc(Cl)cc1 (stereo unspecified)	?	-	-	-	2.24µM
CC1CC(C)CN(C(=O)c2ccc3c(=O)n(Cc4ccc5c(c4)OCO5)c(=S)[nH]c3c2)C1 (stereo unspecified)	10µM	-	-	-	3.55µM
O=C(c1ccc(S(=O)(=O)N2CCCC2)cc1)N1CCCCC1	.	-	-	-	.
C=C(C)CNC(=S)N/N=C/c1ccc([N+](=O)[O-])cc1	4.5µM	-	-	-	1.1µM
COc1ccc(C(=O)Oc2c(CN3CCOCC3)cc(Cl)c3cccnc23)cc1	6.3µM	?	-	-65	6.3µM
CCOC(=O)N1CCN(C(=O)CCCCCn2c(=S)[nH]c3ccsc3c2=O)CC1	?	-	-	-	11µM
S=c1[nH]nc(-c2cccnc2)n1/N=C/c1ccccc1	-	-	-	-	?
CCN(CC)S(=O)(=O)c1cccc(-c2n[nH]c(=S)n2/N=C/c2ccc(OC)cc2)c1	-	-	-	-	?
COc1ccc(C(=O)N2CCC(C)(C(=O)NS(=O)(=O)C3CC3)C2)cc1F (stereo unspecified)	.	-	.	-	.
COc1ccc(C(=O)NC(=S)NCCO)cc1Br	1.1µM	-	-	-	0.79µM
OCc1ccc(O)c2ncccc12	18µM	-88	-	-92	13µM
Cc1ccc(C)c(NC(=S)NCc2cccs2)c1	11µM	-	-	-	4µM
CCN1C(=S)N[C@@H](c2cccc(F)c2)C(C(=O)OC)=C1C	11µM	-	-	-	5µM
O=C(N/N=C/c1ccc(-c2cccc(C(F)(F)F)c2)o1)c1ccccc1Br	-	-	-	-	11µM
COc1cccc(/C=C/C(=O)OCC(=O)Nc2cccc(S(=O)(=O)NC3=NCCCCC3)c2)c1	.	-	-	-76.3	.
Cc1onc(-c2ccccc2)c1C(=O)Nc1nnc(CC(C)C)s1	-	-	-	-	-
CCN(CC)CC(C)CNC(=O)CC(C(=O)N1CCc2ccccc21)n1ccnc1 (stereo unspecified)	-	-	-	-	11µM
COc1cc2[nH]c(=S)nc(NCc3ccc(Cl)cc3)c2cc1OC	7.1µM	?	-	?	5µM
Nc1nnc(COc2ccc(Br)cc2Br)s1	-	-	-	-	-
CCCC(C)NC(=O)c1cc(C(=O)OC)cc([N+](=O)[O-])c1 (stereo unspecified)	-	-	-	-	-
COC(=O)[C@@]1(Cc2ccccc2)[C@H]2c3cc(C(=O)N4CCCC4)n(Cc4ccccc4)c3C[C@H]2CN1C(=O)c1ccccc1	-	.	.	.	-
CO[C@H]1COC(=O)C/C=C\[C@H](C)[C@@H](OC)COC(=O)[C@@H](C)COC(=O)C/C=C\[C@@H]1C	-[10 µM]	.	.	.	-[10 µM]
Cc1ccnc(NC(=O)/C=C/c2ccccc2Cl)c1	5.6µM	-	?	-	3.5µM
Nc1c(-c2cccc(Cl)c2)cnc2c(-c3ccccc3)cnn12	-	-	-	-	-
CCOC(=O)c1cc2c(C)n(-c3ccc(C)cc3)c(C)c2ccc1=O	10µM	-	?	-	-
SMILES	Gal4-VP16 FLuc	Six1-Eya2 blk	p53 reactivator	CtBP-E1A inh	RORg inh
Cc1ccnc(NC(=O)c2ccc(Cl)c(NC(=O)c3ccccc3C)c2)c1	.	-	.	-	.
C=CCOc1cccn2c(N(C)C(=O)c3ccc(OC)cc3)c(CC)nc12	.	-	.	-	.
COc1ccc(CCNc2ccc(N3C(=O)CC(C)C3=O)cc2[N+](=O)[O-])cc1OC (stereo unspecified)	6.31µM	-	-	-	-
CC(C)(C)CC(=O)Nc1nnc(SCC(=O)N2CCCCC2)s1	-	-	-	-	-
O=C(CN1CCCCCC1)N/N=C/c1cccc(Cl)c1Cl	-	-	-	-	-
O=C(/C=C/c1ccc(Cl)cc1)NC(=S)Nc1ccc(NC(=O)c2ccco2)cc1	7.08µM	-	-	-	4.47µM
CC(C)c1ccc(NC(=O)CSc2nc3c(c(=O)[nH]2)CCC3)cc1	-[0.365 µM]	.	-	.	-
CCCCC(=O)NC(c1ccc(N(CC)CC)cc1)c1ccc2cccnc2c1O (stereo unspecified)	2.8µM	?	.	-78	2.2µM
COc1ccc(C(=O)CSC#N)cc1OC	?	-	-	-	16µM
Cc1cc(=O)oc2cc(Oc3ccc([N+](=O)[O-])cc3[N+](=O)[O-])ccc12	-	-	-	-	11µM
